The text below walks through data of PubChem BioAssay (NCATS).

Experiment [1] is described as follows: qHTS profiling of the MIPE4 collection as inhibitors of Plasmodium falciparum (DD2) proliferation (Rep 2) (AID 743346; call rule not given here). The conditions noted are these: P. falciparum Dd2 in erythrocytes, SYBR Green DNA, 72 h; at 28.5 µM unless noted. The essentials: (§1)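 Parasite DNA was quantified by SYBR Green I fluorescence (ex 485, em 535 nm) after overnight lysis in saponin/Triton buffer at room temperature. Cultures at 0.3% parasitemia and 2.5% hematocrit were first exposed to compound for 72 h at 37 C; signals were normalised to artemisinin (0.29 uM) and vehicle wells.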
Background: qHTS replaces the single test concentration by a dilution series.

A short description of experiment [2]: qHTS profiling of the MIPE4 collection as inhibitors of Plasmodium falciparum (HB3) proliferation (AID 743347; call rule not given here;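 also: plate controls were DMSO vehicle wells for no effect and artemisinin wells for full effect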). The conditions noted are these: P. falciparum HB3 in erythrocytes, SYBR Green DNA, 72 h; at 28.5 µM unless noted. The essentials:
as §1

Experiment [3] is described as follows: High-throughput drug toxicity screening in the BPDCN cell line Gen2.2 (AID 1224824; call rule not given here;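 also: cells exposed to compounds for 48 h before reading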). Conditions: Gen2.2 BPDCN cells; at 45.8 µM (top of the series) unless noted. The essentials: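 Gen2.2 cells, 500 per well in phenol red-free RPMI with 10% FBS, exposed to compounds 48 h at 37 C, 5% CO2; viability by CellTiter-Glo luminescence. Percent activity scaled to DMSO (100%) and 9.2 uM bortezomib final (0%).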

A short description of experiment [4]: High-throughput drug toxicity screening in the BPDCN cell line Cal-1 (AID 1224825; call rule not given here). Conditions: Cal-1 BPDCN cell viability, qHTS; at 45.8 µM (top of the series) unless noted. The essentials: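 Percent activity derived from CellTiter-Glo luminescence, scaling DMSO to 100% and 9.2 uM final bortezomib to 0%. BPDCN Cal-1 cells (500/well, RPMI plus 10% FBS) incubated with compounds 48 hours at 37C before reading.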

A short description of experiment [5]: qHTS assay for measurement of the activity of small molecule inhibitors on Zika virus induced Caspase-3 activity in human iPSC derived neural progenitor cells (hNPCs) (AID 1224857). Also: % of control where 0% means no effect; nearly all actives have a fitted effect of over 65% in size. The essentials:
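Percent inhibition of virus-induced caspase-3/7 luminescence (Caspase-Glo), scaled between uninfected cells and Zika-infected cells. hNPCs received compound 1 hr before ZIKV at 2 FFU/cell, with 6 hours infection at 37 C.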

The nature of experiment [6]: qHTS assay for measurement of the activity of small molecule inhibitors on Zika virus induced Caspase-3 activity in human astrocytoma cells (AID 1224859).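 Also: plate controls were ZIKV-infected untreated cells for no effect and uninfected cells for full effect.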 The essentials:
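Luminescent caspase-3/7 read-out (30 min reagent, room temperature) in human SNB-19 cells infected 6 h with ZIKV (2 FFU/cell) after 1 h compound pre-incubation; Data were normalised to uninfected and infected wells.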

Experiment [7] in a line: qHTS Screen of the MIPE 4.0 Collection Against Ewings Sarcoma (TC71) (AID 1259253). Also: nearly all actives have a fitted effect of over 40% in size. Also: potency is read from the fitted curve at half-maximal effect. The essentials: (§2)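 Cells plated in serum-containing RPMI (5% FBS) and treated with compound dilutions for 48 h. Readout luminescent viability; normalization relied on vehicle (no inhibition) and media-only columns (full inhibition).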
Experiment [8] is described as follows: qHTS Screen of the MIPE 4.0 Collection Against Ewings Sarcoma (EW8) (AID 1259255). Also: nearly all actives have a fitted effect of over 35% in size. Also: potency is read from the fitted curve at half-maximal effect.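 As to viability: 100% = DMSO-treated cells and 0% = medium-only wells without cells.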 The method in brief:
as §2

Experiment [9] can be described thus: qHTS Screen of the MIPE 4.0 Collection Against Ewings Sarcoma (TC32) (AID 1259256).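 Also: 100% = DMSO-treated cells and 0% = medium-only wells without cells; nearly all actives have a fitted effect of over 45% in size.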 The essentials:
as §2

Experiment [10] can be described thus: qHTS assay to identify small molecule inhibitors of chordoma cells - UCH-1 (AID 1259355). Also: % is scaled to controls: 0 for no effect and ±100 for the full control effect; nearly all actives have a fitted effect of over 55% in size. The essentials:
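800 cells/well, overnight attach; compounds pinned at 15 concs, then auranofin/camptothecin/doxorubicin/rubitecan/topotecan combo added; 48hr 37 C, 5% CO2; CellTiter-Glo, 30min RT, luminescence.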

Experiment [11] is described as follows: qHTS assay to identify small molecule inhibitors of chordoma cells - UCH-2 (AID 1259356). Also: % is scaled to controls: 0 for no effect and ±100 for the full control effect.
The nature of experiment [12]: P-glycoprotein substrates identified in KB-8-5-11 adenocarcinoma cell line, qHTS therapeutic library screen (AID 1346987). Also: nearly all actives have a fitted effect of over 65% in size. The essentials: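 In this qHTS, P-gp-rich KB-8-5-11 cells received library compounds across a concentration range. Viability was quantified by luminescence after 72 h at 37 degree C.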
Experiment [13] can be described thus: qHTS Screen of the MIPE 4.0 Collection Against Ewings Sarcoma (RDES) (AID 1259252). Also: nearly all actives have a fitted effect of over 35% in size. Also: potency is read from the fitted curve at half-maximal effect. The method in brief:
as §2

Experiment [14] is described as follows: P-glycoprotein substrates identified in KB-3-1 adenocarcinoma cell line, qHTS therapeutic library screen (AID 1346986). Also: nearly all actives have a fitted effect of over 60% in size. Conditions: KB-3-1 parental cells viability, CellTiter-Glo, 72 h; at 44.5 µM (top of the series). The method in brief: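 Dose-response cytotoxicity, KB-3-1 vs P-gp-high KB-8-5-11, no colchicine in assay medium. Read: CellTiter-Glo at 72 h.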

Inconclusive results are not listed. Active and inactive are the calls of the source. Unless noted, calls follow the shape of the dose curve; as a rule, active = well fitted curve in the direction sought with a large enough effect; inconclusive = small, poorly fitted or top-dose-only effect, or another doubt; inactive = no such curve, though single readings can be large; an effect the other way counts as inactive or inconclusive.

For the molecule `CN(C)CCc1c[nH]c2ccc(CS(=O)(=O)N3CCCC3)cc12`, the parasite growth, % of control (lower = inhibition) in experiment [1] amounted to 86.7%. In experiment [2], this molecule showed a growth, % of control of 70.4%. The cell viability, % of control (lower = more cytotoxic) in [3] came out at 25%. Further, the viability (% of control) in [4] is 93.3%. Also, the Potency result in [5], in experiment [6], in [7], in [8], in experiment [9] and in experiment [10] was “inactive” throughout. Moreover, the Potency result in experiment [11] and in experiment [12] was “inactive” in each case.
Consider `O=C(O)c1ccc(-n2nc(-c3ccccc3O)nc2-c2ccccc2O)cc1`, for which the parasite growth, % of control (lower = inhibition) in [1] was determined as 34.2%. For the same molecule, in experiment [2], the growth, % of control amounted to 94.6%. Further, in experiment [3], the cell viability, % of control (lower = more cytotoxic) came out at 142%. For the same molecule, the viability (% of control) in experiment [4] was 25.8%. Besides, the Potency entry in experiment [5] and in experiment [6] was “inactive” in each case. For the same molecule, the Potency in experiment [13] is 20.9 µM (active); in experiment [7] it was 14.8 µM (active); in [8], 20.9 µM (active).
Take `CN(CCOc1ccc(CC2SC(=O)NC2=O)cc1)c1ccccn1` (configuration not stated): the parasite growth, % of control (lower = inhibition) in experiment [1] is 95.7%. Further, the growth, % of control in experiment [2] was 60.7%. Also, the cell viability, % of control (lower = more cytotoxic) in experiment [3] was 101%. For the same molecule, the viability (% of control) in [4] worked out at 107%. The Potency entry in [5], in [6], in experiment [8], in experiment [11] and in [12] was “inactive” in each case. For the same molecule, the results for the Potency in experiment [13] and in experiment [7] were 6.62 µM (active) and 10.5 µM (active), respectively.
In the case of `CCOCC(O)COc1ccc(NC(=O)CC[S+](C)C)cc1` (configuration not stated), in [1], the parasite growth, % of control (lower = inhibition) worked out at 97.7%. The molecule further displayed a growth, % of control in [2] of 99.4%. For the same molecule, the cell viability, % of control (lower = more cytotoxic) in experiment [3] came to 120%. For the same molecule, in [4], the viability (% of control) turned out to be 110%. Further, the Potency result in experiment [5], in [6], in experiment [7], in experiment [8], in experiment [10] and in experiment [11] was “inactive” in each case. Moreover, the Potency entry in experiment [12] was “inactive”. The result in experiment [14] was inactive.
Take `O=C(O)c1cc(=O)[nH]c(=O)[nH]1`: in [1], the parasite growth, % of control (lower = inhibition) is 89%. The growth, % of control in experiment [2] turned out to be 107%. In addition, in experiment [3], the cell viability, % of control (lower = more cytotoxic) was 184%. Besides, in experiment [4], the viability (% of control) came to 128%. Besides, the Potency result in experiment [5], in experiment [6], in [13], in experiment [7], in [8] and in [11] was “inactive” throughout. In addition, in experiment [12], the Potency result is “inactive”.
As for `CCCN[C@H]1CCc2nc(N)sc2C1`, the parasite growth, % of control (lower = inhibition) in experiment [1] was determined as 8.29%. This molecule also returned a growth, % of control in experiment [2] of 6.99%. For the same molecule, the viability (% of control) in [4] amounted to 78%. The Potency entry in experiment [5], in experiment [6], in experiment [13], in experiment [7], in [8] and in experiment [9] was “inactive” throughout. Further, the Potency entry in experiment [11] and in [12] was “inactive” throughout.
Consider `CCN[C@H]1C[C@H](C)S(=O)(=O)c2sc(S(N)(=O)=O)cc21`, for which the parasite growth, % of control (lower = inhibition) in [1] came to 117%. Moreover, the growth, % of control in experiment [2] came out at 103%. Further, the viability (% of control) in experiment [4] is 102%. The Potency result in experiment [5], in experiment [6], in experiment [7], in experiment [8], in [10] and in experiment [11] was “inactive” each time. For the same molecule, in experiment [12], the Potency result was “inactive”.
In the case of `Cn1nnc2c(C(N)=O)ncn2c1=O`, the parasite growth, % of control (lower = inhibition) in experiment [1] was determined as 120%. This molecule also yielded a growth, % of control in experiment [2] of 98.2%. For the same molecule, the viability (% of control) in experiment [4] turned out to be 80.1%. The Potency result in experiment [6], in experiment [13], in [7], in [8], in [11] and in experiment [12] was “inactive” throughout.
With `CC1CC2C3CCC4=CC(=O)C=C[C@]4(C)[C@@]3(F)[C@@H](O)C[C@]2(C)[C@@]1(O)C(=O)CO` (some centres not stated), the parasite growth, % of control (lower = inhibition) in [1] was 85.8%. The growth, % of control in experiment [2] came out at 102%. In [4], the viability (% of control) turned out to be 56.6%. The Potency entry in [5], in [6], in experiment [13], in [7], in [8] and in [9] was “inactive” in each case. For the same molecule, the Potency result in experiment [12] is “inactive”.
Consider `Clc1ccccc1CN1CCc2sccc2C1`, for which, in experiment [4], the viability (% of control) is 45.9%. Besides, the Potency result in experiment [5], in experiment [6], in experiment [13], in [7], in experiment [8] and in experiment [9] was “inactive” each time. Also, the Potency result in experiment [12] was “inactive”.
`COc1ccc2c(c1)c(CC(=O)OCC(=O)O)c(C)n2C(=O)c1ccc(Cl)cc1`: the parasite growth, % of control (lower = inhibition) in [1] was 68.6%. This molecule displayed a growth, % of control in experiment [2] of 80.2%. Besides, the viability (% of control) in experiment [4] stood at 119%. Moreover, the Potency result in experiment [6], in experiment [13], in experiment [7], in experiment [8], in experiment [9] and in experiment [12] was “inactive” in each case.
